Drawing on PubChem BioAssay (EPA / NIEHS), this text covers outcome and AC50 for twelve compounds.

Assay [1] can be described thus: ATG_NF_kB_CIS: Attagene CIS-FACTORIAL HepG2 Assay for human Nuclear Factor Kappa B (NF-kB) (AID 2282991; active means hit-call score of the fitted dose curve at least 0.9, where 1 is the maximum; inactive means score below 0.9). Conditions: HepG2 Attagene cis-factorial NF-kB reporter mRNA; actives raise or lower the signal. Put shortly:
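Measures mRNA induction of an NF-kB-responsive cis-element reporter in HepG2 cells transfected with multiple reporter units, sampled 24 h post-dosing; quantified by fluorescence after RT-PCR and capillary electrophoresis, fitted for activation or inhibition against DMSO.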

Assay [2] in a line: ATG_NRF2_ARE_CIS: Attagene CIS-FACTORIAL HepG2 Assay for human Nuclear Factor Erythroid 2 Related Factor 2 (NFR2) response to Antioxidant Response Elements (ARE) (AID 2282992; active means hit-call score of the fitted dose curve at least 0.9, where 1 is the maximum; inactive means score below 0.9). Conditions: HepG2 Attagene ARE/NRF2 reporter, transcription factor activity; actives raise or lower the signal. A digest of the protocol: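 Endogenous transcription factor activity read out as reporter transcript levels (RT-PCR plus capillary electrophoresis, fluorescence) in transiently transfected HepG2 cells. Measured at 24 h after dosing; gain or loss of signal fitted versus DMSO.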

Assay [3] in a line: ATG_Oct_MLP_CIS: Attagene CIS-FACTORIAL HepG2 Assay for human Octamer-Binding Transcription Factor (Oct) (AID 2282993; active means hit-call score of the fitted dose curve at least 0.9, where 1 is the maximum; inactive means score below 0.9). Conditions: HepG2 Attagene cis-factorial Oct reporter, mRNA; actives raise or lower the signal. Put shortly: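 Transient MRTU transfection of HepG2 → 24 h compound treatment → RNA isolation, reverse transcription, PCR → 6-FAM primer extension, HpaI digest → capillary electrophoresis. Activity fitted both directions against DMSO.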

In assay [4] the target is Cellular tumor antigen p53 (Homo sapiens) (UniProt P04637). Nature of the assay: ATG_p53_CIS: Attagene CIS-FACTORIAL HepG2 Assay for human p53 Transcription Factor (AID 2282994; active means hit-call score of the fitted dose curve at least 0.9, where 1 is the maximum; inactive means score below 0.9). Conditions: HepG2 p53 cis-element reporter, Attagene mRNA; actives raise or lower the signal. A digest of the protocol:
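Endogenous p53 activity read in transiently transfected HepG2 from a cis-element-driven reporter transcript after 24 h exposure. RNA reverse-transcribed, PCR-amplified, fluorescently labelled and sized by capillary electrophoresis; gain or loss fitted against DMSO baseline.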

Assay [5] deals with human Peroxisome Proliferator-activated Receptor alpha (PPARa), PPARA (gene 5465) (UniProt Q07869). Briefly: ATG_PPARa_TRANS: Attagene TRANS-FACTORIAL HepG2 Assay for human Peroxisome Proliferator-activated Receptor alpha (PPARa) (AID 2283001).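 On AC50: potency for gain of reporter signal over DMSO so agonist or activator.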 Put shortly:
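Transient HepG2 transfection, GAL4-UAS reporters, NR-Gal4 chimeras; 24 h compound exposure. Readout: reporter transcripts by RT-PCR, 6-FAM primer extension, HpaI digest, capillary electrophoresis. Positive direction vs DMSO baseline.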

Assay [6] concerns the target human Peroxisome Proliferator-activated Receptor delta (PPARd), PPARD (gene 5467) (UniProt Q03181). Briefly: ATG_PPARd_TRANS: Attagene TRANS-FACTORIAL HepG2 Assay for human Peroxisome Proliferator-activated Receptor delta (PPARd) (AID 2283002). Put shortly: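 HepG2 cells transiently transfected with GAL4-UAS multiplexed reporter units driven by exogenous chimeric NR-GAL4 proteins; 24 h compound exposure. Reporter mRNA measured by RT-PCR, 6-FAM primer extension, HpaI digestion and capillary electrophoresis; gain of signal fitted relative to DMSO.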

Assay [7] concerns the target Peroxisome proliferator-activated receptor gamma (Homo sapiens) (UniProt P37231). Nature of the assay: ATG_PPARg_TRANS: Attagene TRANS-FACTORIAL HepG2 Assay for human Peroxisome Proliferator-activated Receptor-gamma (PPARg) (AID 2283007). Put shortly: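 Gain-of-signal endpoint relative to DMSO, derived from reporter mRNA levels quantified by RT-PCR and capillary electrophoresis. Cells were HepG2 transiently expressing a chimeric NR-Gal4 construct with GAL4-UAS reporters, exposed to chemicals for 24 h.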

Assay [8] has as its target Nuclear receptor subfamily 1 group I member 2 (Homo sapiens) (UniProt O75469). Nature of the assay: ATG_PXR_TRANS: Attagene TRANS-FACTORIAL HepG2 Assay for human Pregnane X Receptor (PXR) (AID 2283008). Put shortly:
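Transactivation by exogenous PXR–GAL4 fusion measured as reporter transcript induction after 24 h compound treatment of transfected human HepG2 cells. Read-out via RT-PCR and capillary electrophoresis of labelled fragments, fitted upward relative to DMSO.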

Assay [9] addresses human Retinoic Acid Receptor gamma (RARg), RARG (gene 5916) (UniProt P13631). Briefly: ATG_RARg_TRANS: Attagene TRANS-FACTORIAL HepG2 Assay for human Retinoic Acid Receptor gamma (RARg) (AID 2283009). A digest of the protocol:
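Readout: reporter transcript levels via RT-PCR, 6-FAM primer-extension labelling, HpaI digestion and capillary electrophoresis. Cells: HepG2 carrying transfected RARg-GAL4 chimera plus UAS reporter set. Dosing 24 h; DMSO negative control.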

The target in assay [10] is human RAR-related Orphan Receptor gamma (RORg), RORC (gene 6097) (UniProt P51449). Nature of the assay: ATG_RORg_TRANS: Attagene TRANS-FACTORIAL HepG2 Assay for human RAR-related Orphan Receptor gamma (RORg) (AID 2283011). A digest of the protocol: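 Chimeric RORg-Gal4 transactivation in transfected HepG2; 24 h exposure; RT-PCR/capillary electrophoresis readout of reporter mRNA, DMSO baseline.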
Sequence of human RAR-related Orphan Receptor gamma (RORg), RORC (gene 6097) (P51449 whole entry, looked up, the tested form may be a part): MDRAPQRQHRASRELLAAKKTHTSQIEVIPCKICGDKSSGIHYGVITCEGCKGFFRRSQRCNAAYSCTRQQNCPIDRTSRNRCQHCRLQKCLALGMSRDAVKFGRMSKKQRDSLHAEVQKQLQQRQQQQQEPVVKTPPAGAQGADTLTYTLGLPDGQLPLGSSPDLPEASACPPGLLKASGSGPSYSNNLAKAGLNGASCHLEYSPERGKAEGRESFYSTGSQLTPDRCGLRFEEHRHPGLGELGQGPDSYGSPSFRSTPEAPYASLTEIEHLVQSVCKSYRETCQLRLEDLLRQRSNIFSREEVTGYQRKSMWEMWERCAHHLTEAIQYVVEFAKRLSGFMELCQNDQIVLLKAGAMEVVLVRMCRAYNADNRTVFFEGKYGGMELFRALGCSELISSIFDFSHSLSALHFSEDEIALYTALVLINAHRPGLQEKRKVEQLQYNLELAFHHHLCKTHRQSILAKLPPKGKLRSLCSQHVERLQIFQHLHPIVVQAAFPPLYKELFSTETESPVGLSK

For assay [11], the target named is Retinoic acid receptor RXR-alpha (Homo sapiens) (UniProt P19793). Briefly: ATG_RXRa_TRANS: Attagene TRANS-FACTORIAL HepG2 Assay for human Retinoid X Receptor alpha (RXRa) (AID 2283012). A digest of the protocol: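 Read-out: fluorescent reporter-transcript fragments quantified by capillary electrophoresis after RT-PCR. Transiently transfected HepG2 cells carrying GAL4-UAS reporters and NR-GAL4 chimeras were exposed to chemical for 24 h; activity scored as increase over DMSO.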
Sequence of Retinoic acid receptor RXR-alpha (Homo sapiens) (P19793 whole entry, looked up, the tested form may be a part): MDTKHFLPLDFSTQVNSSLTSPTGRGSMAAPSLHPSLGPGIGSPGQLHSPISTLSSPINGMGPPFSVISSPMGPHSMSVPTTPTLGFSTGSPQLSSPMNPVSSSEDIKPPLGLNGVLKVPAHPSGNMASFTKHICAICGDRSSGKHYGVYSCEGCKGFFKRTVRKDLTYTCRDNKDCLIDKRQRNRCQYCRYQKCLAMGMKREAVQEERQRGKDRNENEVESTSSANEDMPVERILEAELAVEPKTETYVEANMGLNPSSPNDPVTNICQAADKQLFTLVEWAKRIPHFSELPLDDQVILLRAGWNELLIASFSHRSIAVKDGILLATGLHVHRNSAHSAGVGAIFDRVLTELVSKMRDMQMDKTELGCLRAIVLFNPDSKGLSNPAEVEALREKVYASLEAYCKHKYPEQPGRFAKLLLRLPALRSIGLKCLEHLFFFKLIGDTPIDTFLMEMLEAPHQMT

Assay [12] addresses human Retinoic Acid Receptor beta (RARb), RARB (gene 5915) (UniProt P10826). Nature of the assay: ATG_RARb_TRANS: Attagene TRANS-FACTORIAL HepG2 Assay for human Retinoic Acid Receptor beta (AID 2283004). A digest of the protocol:
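Fluorescent capillary-electrophoresis detection of GAL4-UAS reporter mRNA defines the endpoint, with induction over DMSO-treated wells scored as activity. Transiently transfected human hepatoma HepG2 cells expressing exogenous NR–Gal4 proteins are exposed to test chemicals for 24 h.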

Assay [13] concerns the target Retinoic acid receptor alpha (Homo sapiens) (UniProt P10276). Briefly: ATG_RARa_TRANS: Attagene TRANS-FACTORIAL HepG2 Assay for human Retinoic Acid Receptor alpha (RARa) (AID 2283005). A digest of the protocol:
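HepG2 transiently transfected with multiplex GAL4-UAS reporter units including a human RARa–GAL4 chimera; 24 h compound exposure. Reporter mRNA quantified by RT-PCR, 6-FAM labeling and capillary electrophoresis; gain of signal versus DMSO.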

Assay [14] deals with human RAR-related Orphan Receptor beta (RORb), RORB (gene 6096) (UniProt Q92753). Briefly: ATG_RORb_TRANS: Attagene TRANS-FACTORIAL HepG2 Assay for human RAR-related Orphan Receptor beta (RORb) (AID 2283010). A digest of the protocol:
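HepG2, transient MRTU transfection (GAL4-UAS reporters, exogenous NR-Gal4 chimeras); 24 h compound exposure; total RNA → RT-PCR → 6-FAM primer extension → HpaI digest → CE fluorescence. Positive direction vs DMSO baseline.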

Results filed as inconclusive are left out. Calls of active or inactive are those of the source. How the source made its calls, unless noted: active means hit-call score of the fitted dose curve at least 0.9, where 1 is the maximum; inconclusive means response in the unintended direction; inactive means score below 0.9.

Sequence of Peroxisome proliferator-activated receptor gamma (Homo sapiens) (P37231 whole entry, looked up, the tested form may be a part): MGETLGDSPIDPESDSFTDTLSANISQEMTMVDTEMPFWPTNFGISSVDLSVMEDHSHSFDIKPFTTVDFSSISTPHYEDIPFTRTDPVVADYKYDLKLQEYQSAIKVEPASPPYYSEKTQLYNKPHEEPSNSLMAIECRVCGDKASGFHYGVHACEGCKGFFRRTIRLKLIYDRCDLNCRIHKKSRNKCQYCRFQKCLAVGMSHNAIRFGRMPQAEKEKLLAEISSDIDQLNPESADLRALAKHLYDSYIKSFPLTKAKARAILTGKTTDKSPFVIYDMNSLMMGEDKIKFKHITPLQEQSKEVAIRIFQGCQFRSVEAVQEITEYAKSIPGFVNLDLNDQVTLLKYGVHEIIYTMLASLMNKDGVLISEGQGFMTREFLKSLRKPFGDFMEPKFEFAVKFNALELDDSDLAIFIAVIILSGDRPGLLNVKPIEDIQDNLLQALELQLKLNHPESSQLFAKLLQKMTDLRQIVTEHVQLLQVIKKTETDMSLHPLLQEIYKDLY
Sequence of human Retinoic Acid Receptor beta (RARb), RARB (gene 5915) (P10826 whole entry, looked up, the tested form may be a part): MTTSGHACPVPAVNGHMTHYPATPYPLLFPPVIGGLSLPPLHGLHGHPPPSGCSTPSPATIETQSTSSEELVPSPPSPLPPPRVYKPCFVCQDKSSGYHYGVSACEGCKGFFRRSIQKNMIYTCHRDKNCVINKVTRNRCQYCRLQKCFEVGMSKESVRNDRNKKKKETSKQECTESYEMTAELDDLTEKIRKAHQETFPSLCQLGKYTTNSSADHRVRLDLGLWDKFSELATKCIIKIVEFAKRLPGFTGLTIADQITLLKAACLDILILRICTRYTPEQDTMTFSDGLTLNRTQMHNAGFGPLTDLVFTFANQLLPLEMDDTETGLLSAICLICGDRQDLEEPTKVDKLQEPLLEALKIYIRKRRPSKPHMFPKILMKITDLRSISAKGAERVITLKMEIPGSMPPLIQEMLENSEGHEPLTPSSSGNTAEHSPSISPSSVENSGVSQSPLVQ
Sequence of human RAR-related Orphan Receptor beta (RORb), RORB (gene 6096) (Q92753 whole entry, looked up, the tested form may be a part): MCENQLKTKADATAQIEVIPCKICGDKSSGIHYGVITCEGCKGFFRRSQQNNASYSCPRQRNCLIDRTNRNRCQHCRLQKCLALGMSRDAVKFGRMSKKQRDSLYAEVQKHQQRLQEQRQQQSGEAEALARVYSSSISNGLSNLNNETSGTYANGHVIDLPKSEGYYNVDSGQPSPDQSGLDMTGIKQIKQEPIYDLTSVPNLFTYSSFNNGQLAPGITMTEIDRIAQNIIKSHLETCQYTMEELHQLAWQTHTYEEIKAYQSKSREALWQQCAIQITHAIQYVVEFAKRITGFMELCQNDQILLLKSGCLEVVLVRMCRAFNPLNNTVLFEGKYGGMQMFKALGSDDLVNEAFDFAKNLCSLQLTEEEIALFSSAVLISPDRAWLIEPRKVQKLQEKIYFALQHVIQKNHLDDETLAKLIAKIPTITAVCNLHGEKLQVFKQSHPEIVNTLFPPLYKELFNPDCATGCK
Sequence of human Peroxisome Proliferator-activated Receptor alpha (PPARa), PPARA (gene 5465) (Q07869 whole entry, looked up, the tested form may be a part): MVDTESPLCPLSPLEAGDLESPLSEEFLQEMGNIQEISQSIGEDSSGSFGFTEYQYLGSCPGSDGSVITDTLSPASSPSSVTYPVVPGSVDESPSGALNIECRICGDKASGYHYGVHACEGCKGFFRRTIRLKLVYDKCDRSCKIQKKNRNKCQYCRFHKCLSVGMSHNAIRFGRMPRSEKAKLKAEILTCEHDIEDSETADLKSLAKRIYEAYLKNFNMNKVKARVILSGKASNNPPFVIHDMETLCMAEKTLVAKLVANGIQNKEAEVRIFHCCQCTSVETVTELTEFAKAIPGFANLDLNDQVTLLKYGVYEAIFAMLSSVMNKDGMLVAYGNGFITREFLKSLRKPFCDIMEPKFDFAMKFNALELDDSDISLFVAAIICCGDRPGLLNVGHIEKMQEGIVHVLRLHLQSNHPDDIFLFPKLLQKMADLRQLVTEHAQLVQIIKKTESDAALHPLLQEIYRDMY
Sequence of Retinoic acid receptor alpha (Homo sapiens) (P10276 whole entry, looked up, the tested form may be a part): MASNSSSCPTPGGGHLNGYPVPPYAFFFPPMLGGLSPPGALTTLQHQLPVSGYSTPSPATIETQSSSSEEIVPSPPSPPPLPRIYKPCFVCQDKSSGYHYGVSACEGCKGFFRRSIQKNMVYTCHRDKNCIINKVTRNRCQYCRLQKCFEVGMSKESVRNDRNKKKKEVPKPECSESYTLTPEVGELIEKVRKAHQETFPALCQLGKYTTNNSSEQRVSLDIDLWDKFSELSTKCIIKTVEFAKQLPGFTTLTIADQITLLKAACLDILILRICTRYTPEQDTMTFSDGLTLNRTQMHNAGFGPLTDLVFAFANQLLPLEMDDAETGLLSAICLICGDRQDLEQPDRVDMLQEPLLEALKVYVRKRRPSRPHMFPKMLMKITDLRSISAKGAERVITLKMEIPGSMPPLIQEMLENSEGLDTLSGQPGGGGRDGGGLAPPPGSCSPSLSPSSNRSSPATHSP
Sequence of human Peroxisome Proliferator-activated Receptor delta (PPARd), PPARD (gene 5467) (Q03181 whole entry, looked up, the tested form may be a part): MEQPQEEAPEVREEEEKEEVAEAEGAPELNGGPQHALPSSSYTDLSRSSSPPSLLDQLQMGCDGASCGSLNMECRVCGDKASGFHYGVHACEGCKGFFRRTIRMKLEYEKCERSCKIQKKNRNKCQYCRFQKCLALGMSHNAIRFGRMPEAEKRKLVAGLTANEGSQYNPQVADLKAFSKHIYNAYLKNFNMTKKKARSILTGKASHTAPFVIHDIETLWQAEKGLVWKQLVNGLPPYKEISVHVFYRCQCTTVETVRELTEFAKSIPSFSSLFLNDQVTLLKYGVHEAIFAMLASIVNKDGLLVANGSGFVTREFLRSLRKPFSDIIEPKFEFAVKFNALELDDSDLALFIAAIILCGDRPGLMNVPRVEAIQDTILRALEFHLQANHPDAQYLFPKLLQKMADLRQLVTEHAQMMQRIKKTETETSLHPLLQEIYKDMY
Sequence of human Retinoic Acid Receptor gamma (RARg), RARG (gene 5916) (P13631 whole entry, looked up, the tested form may be a part): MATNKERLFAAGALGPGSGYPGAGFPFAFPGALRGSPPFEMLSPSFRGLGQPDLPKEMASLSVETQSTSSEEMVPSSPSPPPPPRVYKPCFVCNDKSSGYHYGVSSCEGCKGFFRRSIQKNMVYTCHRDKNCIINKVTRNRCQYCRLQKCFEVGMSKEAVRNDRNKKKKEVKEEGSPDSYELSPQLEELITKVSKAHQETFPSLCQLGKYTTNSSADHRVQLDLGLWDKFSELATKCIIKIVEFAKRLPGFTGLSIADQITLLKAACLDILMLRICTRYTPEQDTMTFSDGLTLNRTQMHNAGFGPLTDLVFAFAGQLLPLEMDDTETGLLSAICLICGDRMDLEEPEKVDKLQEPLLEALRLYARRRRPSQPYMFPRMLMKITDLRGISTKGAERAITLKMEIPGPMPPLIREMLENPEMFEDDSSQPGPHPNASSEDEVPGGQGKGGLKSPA
Sequence of Nuclear receptor subfamily 1 group I member 2 (Homo sapiens) (O75469 whole entry, looked up, the tested form may be a part): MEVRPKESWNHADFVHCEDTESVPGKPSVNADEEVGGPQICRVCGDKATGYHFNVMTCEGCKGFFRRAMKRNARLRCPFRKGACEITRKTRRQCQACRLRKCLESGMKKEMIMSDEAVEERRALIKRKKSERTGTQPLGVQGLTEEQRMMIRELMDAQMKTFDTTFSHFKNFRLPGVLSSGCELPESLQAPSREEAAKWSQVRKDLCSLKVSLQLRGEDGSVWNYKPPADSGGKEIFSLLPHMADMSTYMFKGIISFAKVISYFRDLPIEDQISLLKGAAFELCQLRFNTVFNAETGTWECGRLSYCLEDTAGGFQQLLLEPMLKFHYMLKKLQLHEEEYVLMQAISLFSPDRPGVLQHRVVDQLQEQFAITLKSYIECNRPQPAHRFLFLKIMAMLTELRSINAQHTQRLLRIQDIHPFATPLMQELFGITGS

Turning to `COC(=O)c1cc(Oc2ccc(Cl)cc2Cl)ccc1[N+](=O)[O-]`, the result in assay [1], in assay [3], in assay [4], in [5], in assay [6] and in [9] was inactive. The result in assay [10] and in assay [11] was inactive. The figures for the AC50 in [2], in [7] and in [8] were 56.8 µM (active), 20 µM (active) and 13.7 µM (active), respectively.

As to `CC(C)CC(C)(c1ccc(O)cc1)c1ccc(O)cc1`, the call in assay [1], in [6], in assay [12], in assay [13], in assay [9] and in assay [11] was inactive. Also, the AC50 in [2] was 11.1 µM (active); in [3], 17 µM (active); in assay [4] it was 11.1 µM (active); in [7], 11.1 µM (active); in [8], 1.47 µM (active).

As to `Nc1nc(=S)[nH][nH]1`, the result in [1], in assay [2], in [3], in [4], in assay [5] and in assay [7] was inactive. Moreover, the call in assay [8] and in assay [10] was inactive.

As for `Nc1ccc(Br)cc1`, the compound was called inactive in assay [1], in assay [2], in assay [3], in assay [4], in [5] and in assay [6]. The compound was classed as inactive in assay [7], in assay [8], in assay [10] and in assay [11].

Regarding `Cl[C@H]1OCCO[C@@H]1Cl`, the result in assay [1], in assay [2], in [3], in assay [4], in [5] and in [12] was inactive. For the same compound, the outcome in assay [7], in [8], in assay [9], in [14], in assay [10] and in assay [11] was inactive.

In the case of `C=CCOC(F)(C(F)(F)F)C(F)(F)F`, the result in assay [1], in assay [2], in assay [3], in [4], in assay [5] and in assay [6] was inactive. The outcome in assay [7] and in [11] was inactive.

`N#Cc1ccccc1Cl`: the compound was called inactive in assay [1], in assay [2], in assay [3], in [4], in [5] and in assay [6]. Also, the call in [13], in assay [8] and in assay [14] was inactive.

As for `Nc1ccc(-c2ccccc2)cc1`, the compound was called inactive in [1], in [3], in assay [4], in assay [5], in assay [6] and in [8]. For the same compound, the result in assay [11] was inactive. In [2], the AC50 was 32 µM (active).

As for `COP(=S)(OC)Oc1cc(Cl)c(I)cc1Cl`, the AC50 in assay [1] was 55.6 µM (active); in assay [2] it was 8.28 µM (active); in [3], 30.7 µM (active); in assay [4], 52.6 µM (active); in assay [5] it was 38 µM (active); in assay [7], 28.3 µM (active). Also, the AC50 in assay [8] was 21.8 µM (active). The outcome in assay [6] and in assay [11] was inactive.

For the compound `CC(C)[N+](=O)[O-]`, the result in assay [1], in assay [2], in assay [3], in [4], in assay [6] and in assay [12] was inactive. For the same compound, the compound was called inactive in assay [13], in [7], in assay [8], in [14] and in [10].

For the compound `C=CCOC(N)=O`, the outcome in assay [1], in assay [2], in assay [3], in assay [4], in [6] and in assay [12] was inactive. Moreover, the outcome in assay [13], in [7], in [9] and in assay [10] was inactive.

Take `N#CCC#N`: the call in assay [1], in assay [2], in [3], in assay [4], in assay [5] and in assay [6] was inactive. The compound was classed as inactive in [13], in assay [7] and in assay [8]. For the same compound, in [11], the AC50 was 43.1 µM (active).

The AC50 is the midpoint of the concentration-response curve, whichever way the signal moves.
